Laboratory results taken from PubChem BioAssay AID651815 (National Center for Advancing Translational Sciences (NCATS), 2012).
Hit rate of the full screen: of about 2,100 compounds, about 1,100 (52%) were called active. Not shown: some 29% with an inconclusive outcome. So high a share suggests a set chosen from earlier hits. The list shows a part of the results. Unmarked numbers belong to inactive results. Calls follow the shape of the dose curve; as a rule, active = well fitted inhibition curve with a large enough effect; inconclusive = small, poorly fitted or top-dose-only effect; inactive = no such curve, though single readings can be large or run the other way.

Each compound was assayed against DNA dC->dU-editing enzyme APOBEC-3F (Homo sapiens) (UniProt Q8IUX4) (assay: qHTS for inhibitors of Vif-A3F interactions: Cherry picks counterscreen). Details: HeLa A3F-eYFP/Vif cells, eYFP fluorescence, 24 h; series mostly up to 46.1 µM; activity, negative = inhibitor: at the top concentration.
Outline: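 Rescue of Vif-driven A3F-eYFP degradation read as cellular eYFP fluorescence after 24 h compound exposure (several concentrations) in stable HeLa cells; MG132 (2 mM stock) as positive control.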
% is scaled to controls: 0 for no effect and ±100 for the full control effect; potency is read from the fitted curve at half-maximal effect.
Also: nearly all actives have a fitted effect of over 65% in size.

DNA dC->dU-editing enzyme APOBEC-3F (Homo sapiens), sequence (Q8IUX4 whole entry, looked up): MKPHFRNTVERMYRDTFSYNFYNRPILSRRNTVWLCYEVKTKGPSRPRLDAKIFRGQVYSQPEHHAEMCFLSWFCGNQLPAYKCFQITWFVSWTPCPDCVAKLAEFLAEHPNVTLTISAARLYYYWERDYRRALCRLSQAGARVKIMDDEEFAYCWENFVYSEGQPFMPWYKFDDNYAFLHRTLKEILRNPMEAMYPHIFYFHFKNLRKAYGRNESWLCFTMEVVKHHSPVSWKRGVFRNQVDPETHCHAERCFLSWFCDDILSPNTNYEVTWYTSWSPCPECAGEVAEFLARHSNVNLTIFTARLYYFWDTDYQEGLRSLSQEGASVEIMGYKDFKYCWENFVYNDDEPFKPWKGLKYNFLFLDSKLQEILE

| SMILES | Potency | activity, negative = inhibitor |
| --- | --- | --- |
| CC(C)n1cc(/C=C/c2cc[n+](C)cc2)c2ccccc21 | 0.0559 µM (active) |  |
| CCCC1=[N+](CC(=O)c2ccc(Br)cc2)CCn2cccc21 |  | -9.63% |
| Cc1cc(C(=O)N/N=C/c2ccc(C)o2)c2ccccc2n1 | 2.23 µM (active) |  |
| Cc1ccc(S(=O)(=O)Nc2cc(Cl)c(O)c3ncccc23)cc1 |  | -18.6% [at 36.9 µM] |
| COc1ccc2oc(=N)c(C(=O)Nc3ccc(F)cc3)cc2c1 | 7.31 µM (active) |  |
| CCOC(=O)c1[nH]c(C)c(C(=O)Nc2cc(OC)ccc2OC)c1C | 1.77 µM (active) |  |
| CC(C)OC(=O)c1c2c(n3ccccc13)C(=O)c1ccccc1C2=O | 8.2 µM (active) |  |
| N#Cc1ccc(/C=C\c2nccc3c2[nH]c2ccccc23)cc1 | 15.8 µM (active) |  |
| COc1ccc(C(=O)C[n+]2cc(Br)cc3ccccc32)cc1 | 16.4 µM (active) |  |
| Cc1nc2cc(NC(=O)CSc3nc4c(C)cccc4cc3C#N)ccc2s1 | 13 µM (active) |  |
| COc1ccc(C(=O)c2sc3nc4c(c(C(F)(F)F)c3c2N)CN(C(C)=O)CC4)cc1OC | 23.1 µM (active) |  |
| CN(C)/C=N/C1=C(C#N)C(c2cccs2)c2ccc3ccccc3c2O1 (configuration not stated) | 4.98 µM (active) |  |
| CCCC(=O)NC(c1ccc(OC)cc1)c1ccc2cccnc2c1O (configuration not stated) |  | -1.01% |
| Cc1ccc(CNc2nc3ccc(Cl)cc3n3nnnc23)cc1 | 11.6 µM (active) |  |
| O=C(NCc1ccccc1)C1Cc2c(-c3cccc(F)c3)ccnc2O1 (configuration not stated) | 2.8 µM (active) |  |
| CCc1cc(/C=C/c2ccnc3ccccc23)ccc1N(C)C | 20.6 µM (active) |  |
| CCS(=O)(=O)C1=NN2C(=N)/C(=C\c3ccc(SCc4ccco4)o3)C(=O)N=C2S1 |  | 11.1% |
| COc1ccc(NC(=O)CSc2ccc3c4c(cccc24)C(=O)c2ccccc2-3)cc1 | 14.6 µM (active) |  |
| Cc1nc(-c2ccc(Cl)cc2)sc1C(=O)NN | 14 µM (active) |  |
| COc1ccc(C2=CC(c3ccc(N(C)C)cc3)n3nnnc3N2)cc1 (configuration not stated) | 16.4 µM (active) |  |
| C[n+]1ccc(/C=C/c2cc[n+](C)c3ccccc23)c2ccccc21 |  | 0.363% |
| Cc1cc(NC(=O)Nc2nnc(N(C)Cc3ccccc3)s2)ccc1Br |  | 0.433% |
| N#C/C(N=Nc1ccccc1O)=N\Nc1ccccc1O | 5.17 µM (active) |  |
| CC(=O)c1cccc(NC(=S)N2c3ccccc3CC2C)c1 (configuration not stated) |  | 3.12% [at 36.9 µM] |

| SMILES | Potency | activity, negative = inhibitor |
| --- | --- | --- |
| CCN(c1ccc(NC(=O)CCc2nc3sc4c(c3c(=O)[nH]2)CCCC4)cc1)C(C)C |  | -28.5% |
| Cc1cc(NC(=O)CSc2nc(-c3cccs3)nc3ccccc23)no1 | 0.994 µM (active) |  |
| Cc1cccc(C(=O)NC(=S)N2CCc3ccccc3C2)c1 |  | 1.57% |
| O=C(NCc1ccc2c(c1)OCO2)c1cc([N+](=O)[O-])ccc1N1CCOCC1 | 4.98 µM (active) |  |
| O=C(COC(=O)c1ccc(NS(=O)(=O)c2cccs2)cc1O)NCc1ccccc1 | 4.44 µM (active) |  |
| COc1ccccc1-c1nnc2sc(-c3cc4ccccc4o3)nn12 | 5.59 µM (active) |  |
| Cc1ccc2[nH]c3c(c2c1)CN(C(=O)CN1CC(C)OC(C)C1)CC3 (configuration not stated) |  | -19.8% [at 36.9 µM] |
| Cc1ccccc1OCCc1c(C)[nH]c(=S)[nH]c1=O | 2.23 µM (active) |  |
| C/C(=N/NC(N)=S)c1ccc(Br)s1 |  | 6.46% |
| CCOc1ccc(N/C=C/C(=O)c2cc(OC)c(OC)c(OC)c2)cc1 | 15.8 µM (active) |  |
| Cc1c(C(=O)C(=O)N2CC=C(c3ccccc3)CC2)c2ccccc2n1C | 2.5 µM (active) |  |
| N#Cc1c(-c2ccc(F)cc2)c(-c2ccc(F)cc2)nn(CCO)c1=O | 4.44 µM (active) |  |
| COc1cc(OC)cc(C(=O)N/N=C/c2ccc(OC)c(COc3ccc4ccccc4c3)c2)c1 | 12.5 µM (active) |  |
| C/C(=N\Nc1nc(C)cc(-c2ccccc2)n1)c1ccc(F)cc1 |  | -4.82% |
| N#CCSc1ccccc1NC(=O)CN1C(=O)C2CC=CCC2C1=O (configuration not stated) | 14 µM (active) |  |
| Cc1cc(N/N=C/c2ccc([N+](=O)[O-])o2)nc2ccccc12 | 20.6 µM (active) |  |
| O=C1S/C(=C/c2ccc(N3CCOCC3)o2)C(=O)N1Cc1c(F)cccc1Cl | 2.23 µM (active) |  |
| COc1ccc(NC(=O)c2sc3nc4c(cc3c2N)CN(Cc2ccccc2)CC4)c(OC)c1 | 18.4 µM (active) |  |
| N#C/C(=C\c1ccc(N2CCOCC2)o1)C(=O)NC1CCCCC1 | 14 µM (active) |  |
| C(=C/c1nccc2c1[nH]c1ccccc12)/c1ccc2c(c1)OCO2 |  | -27.4% [at 36.9 µM] |
| COc1cccc(Cn2c(-c3nonc3NC(C)=O)nc3ccccc32)c1 | 9.2 µM (active) |  |
| O=C(NC(=S)Nc1ccc(N2CCCCC2)c(Cl)c1)c1ccc2c(c1)OCCO2 |  | -28.4% |
| O=[N+]([O-])c1ccc(N/N=C/c2c[nH]c3ccccc23)cc1 | 16.4 µM (active) |  |
